The values below come from PubChem BioAssay (NCI).

SMILES strings stand for the structures. About 79,000 compounds went through this panel and 15% of them were active in at least one assay; those are over-represented in the sample as a whole. Calls of active or inactive are those of the source. Cut-off read from the data, not from the text of the source: active = growth inhibition above about 70%; inactive = the rest.

One assay is described as follows: NCI Yeast Anticancer Drug Screen. Data for the bub3 strain (AID 167). Conditions: S. cerevisiae bub3 mutant strain, at 50.0 µM, stronger effect = higher value. Summed up:
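Mutant yeast screening strain plus compound; vehicle-treated cultures serve as the 0% inhibition reference.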
Consider `S=C(Sc1nc2ccccc2s1)Sc1nc2ccccc2s1`, for which the growth inhibition was 97.5% (active).

Turning to `CN(C)C(=O)Nc1ccc2c(c1)OCO2`, the growth inhibition is -13.2% (inactive). Still for that read-out and setting: next, `O=C1CN(CN2CCOCC2)C(=O)CN1CN1CCOCC1`: 36.2% (inactive); `NC(=O)c1cn(C2OC(CO)C(O)C2O)c2nc(N)nc(N)c2c1=O` (stereo not drawn): 23.1% (inactive); `CCOc1ccc(C(C)c2cc3c(cc2OC)OCO3)cc1` (stereo not drawn): 27.5% (inactive). For the compound `N/C=N/O`, the growth inhibition was 18.8% (inactive). For the compound `Cc1ccc(NC(=S)Nc2cccc(C(F)(F)F)c2)cc1C`, the growth inhibition was -7.3% (inactive).

Regarding `COc1cc(-c2[nH]ncc2CCCC(=O)Nc2ccccc2[N+](=O)[O-])ccc1O`, the growth inhibition was -2.75% (inactive). Same read-out and setting: next, `COc1ccc(-n2cnc3[nH]ncc3c2=O)cc1`: 12.3% (inactive); `Cc1cccc2c1CCC21OC(=O)c2c1ccc1ccccc21` (stereo not drawn): 15.2% (inactive); `CC(=Nc1cccc2ccccc12)c1c(O)cc(C)oc1=O`: 16.1% (inactive). The same measure, in the same setting: next, `CC(=O)N1CN2C(=O)CCC2c2ccccc21` (stereo not drawn): -21.5% (inactive); `O=C(O)c1ccc(C(=O)c2ccc(Cl)cc2)cc1`: 13.6% (inactive). For the compound `C=CCNC(=S)N1c2ccccc2NC(=O)CC1C` (stereo not drawn), the growth inhibition is 13.1% (inactive).

Consider `CC(=O)Oc1ccc2c(=O)c(C(C)=O)coc2c1`, for which the growth inhibition was 4.2% (inactive). Turning to `CCOc1ccc(C2=C/C(=C/c3cccs3)C(=O)O2)cc1`, the growth inhibition was 14.4% (inactive).

A short description of the next assay: NCI Yeast Anticancer Drug Screen. Data for the mlh1 rad18 strain (AID 175). The note with it: S. cerevisiae mlh1 rad18 strain growth inhibition; at 50.0 µM; stronger effect = higher value. Summed up:
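Compound-treated yeast growth, normalised to vehicle controls. Strain bears defined DNA repair mutations.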
Regarding `CC1CCC2C(C)C3C(CC4C5CC=C6CC(O)CCC6(C)C5CCC43C=O)N2C1` (stereo not drawn), the growth inhibition was 19.4% (inactive).

As to `CCCCCCCCCCCCCC(=O)OCCN(C)C`, the growth inhibition was -12.4% (inactive). Consider `C[N+]1(C)CCC(c2ccccc2)(c2ccccc2)C(O)C1` (stereo not drawn), for which the growth inhibition is 1.5% (inactive). Consider `CN(C)c1ccccc1C(=O)NNC(=S)Nc1ccccc1`, for which the growth inhibition is 19.4% (inactive).

Regarding `CCN(CC)CCNC(=O)c1ccccc1NC(=O)C(=O)Nc1ccccc1C(=O)NCCN(CC)CC`, the growth inhibition is -41.6% (inactive). For `C/C=C1/CN2CCc3c([nH]c4ccccc34)C2CC1C(Cc1c[n+]2c(c3[nH]c4ccccc4c13)CC1C(C(=O)OC)=COC(C)C1C2)C(=O)OC` (stereo not drawn), the growth inhibition is -12.3% (inactive). In the case of `CC(C)(c1ccc([N+](=O)[O-])cc1)c1ccc(N)c([N+](=O)[O-])c1`, the growth inhibition is -13.1% (inactive). On the same count and under the same terms, next, `C1=CC(c2ccccc2)C(c2ccccc2)C(c2ccccc2)=C1` (stereo not drawn): -22.6% (inactive).

Turning to `O=C1OC(c2ccc([N+](=O)[O-])cc2)=N/C1=C\c1cccc([N+](=O)[O-])c1`, the growth inhibition is 52% (inactive). Still for that read-out and setting: next, `CC1CNC(=S)SSC(=S)N1` (stereo not drawn): 27.7% (inactive). On the same count and under the same terms, the same measure for `CC(=O)c1cc2c(cc1C(C)C)C(C)(C)C(C)CC2(C)C` (stereo not drawn): 17.4% (inactive).

Regarding `CO[C@H]1CC2CC1C1C3=C(NC21)C1(O)C[C@H]2CN(CC3)C1C[C@@H]2C(C)CO` (stereo partly drawn), the growth inhibition was -23.6% (inactive). For `Nc1nc(N)c(N=Nc2ccc(Cl)cc2)c(=O)[nH]1`, the growth inhibition is 13.7% (inactive).

Regarding `O=C(O)/C=C\c1cc2c(cc1[N+](=O)[O-])OCO2`, the growth inhibition was -2.5% (inactive). Same read-out and setting: the same measure for `CCCOc1ccc(C(N)=S)c2ccccc12`: 12.3% (inactive). On the same count and under the same terms, the same measure for `O=C(O)c1cccc2c1C(=O)c1c(O)cccc1C2=O`: 30.2% (inactive); for `O=C1C(O)=C(Br)C(=O)C(O)=C1Br`: 11.6% (inactive); for `Oc1ccccc1/C=N\c1nccs1`: 13.2% (inactive). The same measure, in the same setting: next, `COc1ccccc1C=Nc1ccc(O)cc1`: 37.5% (inactive); `O=C(O)C1COCOC1c1ccccc1` (stereo not drawn): 6.9% (inactive); `CNS(=O)(=O)c1c(C)cccc1CC(=O)c1ccccc1`: -8.2% (inactive). For the compound `CCC1CNCCC1CC(=O)O` (stereo not drawn), the growth inhibition was -22.2% (inactive). Take `O=C1/C(=C\c2ccccn2)c2ccccc2N1Cc1ccccc1`: the growth inhibition is 22.3% (inactive). Still for that read-out and setting: the same measure for `Cn1c(SCc2ccc(F)cc2)nnc1C12CC3CC(CC(C3)C1)C2`: -48.1% (inactive); for `S=C(Sc1nc2ccccc2s1)Sc1nc2ccccc2s1`: 90.7% (active); for `CN(C)C(=O)Nc1ccc2c(c1)OCO2`: 9.45% (inactive). Take `O=C1CN(CN2CCOCC2)C(=O)CN1CN1CCOCC1`: the growth inhibition was 32.9% (inactive). Turning to `NC(=O)c1cn(C2OC(CO)C(O)C2O)c2nc(N)nc(N)c2c1=O` (stereo not drawn), the growth inhibition is 45.1% (inactive).

Turning to `CCOc1ccc(C(C)c2cc3c(cc2OC)OCO3)cc1` (stereo not drawn), the growth inhibition is 11.8% (inactive). As to `N/C=N/O`, the growth inhibition is 22.7% (inactive). On the same count and under the same terms, the same measure for `Cc1ccc(NC(=S)Nc2cccc(C(F)(F)F)c2)cc1C`: 20.6% (inactive); for `COc1cc(-c2[nH]ncc2CCCC(=O)Nc2ccccc2[N+](=O)[O-])ccc1O`: 18.5% (inactive).
